# Measurements taken from paper PMC4081100, “A DNA-binding-site landscape and regulatory network analysis for NAC transcription factors in Arabidopsis thaliana”.
# Tests used:
# Experiment in all cases: universal protein binding microarray (PBM); transcription factors of Arabidopsis thaliana; high values mean tight binding
# Conditions in all cases: protein: recombinant; tags: GST; chain copies: 2; dsDNA, one strand shown
# GST-ANAC092(1-176) = target: T1, GST-ANAC092(1-176) (Arabidopsis thaliana, UniProt Q9FKA0 1-176)
# T1 sequence: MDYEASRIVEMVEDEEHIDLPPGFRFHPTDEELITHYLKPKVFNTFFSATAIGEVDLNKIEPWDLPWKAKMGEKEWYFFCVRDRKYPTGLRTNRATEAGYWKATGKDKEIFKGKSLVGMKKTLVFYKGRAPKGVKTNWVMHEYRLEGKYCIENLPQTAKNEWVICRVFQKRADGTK
# In short: (§1)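 Each value is a normalised enrichment score (E-score) describing binding. The GST-tagged proteins, NAC-domain, full-length or DNA-binding-domain, were induced in cells (zinc-finger proteins with zinc acetate added) and purified on glutathione–Sepharose 4B. They were applied at 200 to 500 nM final, in duplicate, to double-stranded custom all-10-mer Agilent 4 × 180K arrays, and gapped and ungapped 8-mers were scored.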
# GST-NTL6(1-168) = GST-NTL6(1-168) (Arabidopsis thaliana, UniProt Q9SCK6 1-168)
# GST-NTL6(1-168), sequence (Q9SCK6 1-168): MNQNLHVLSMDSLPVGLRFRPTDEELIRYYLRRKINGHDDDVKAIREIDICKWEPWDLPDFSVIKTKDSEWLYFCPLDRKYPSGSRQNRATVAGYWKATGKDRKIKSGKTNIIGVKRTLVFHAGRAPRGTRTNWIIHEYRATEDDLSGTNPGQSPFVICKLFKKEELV
# In short: as §1
# GST-ANAC019 NAC domain = target: T2, GST-ANAC019 NAC domain (Arabidopsis thaliana, UniProt Q9C932 14-162)
# T2 sequence: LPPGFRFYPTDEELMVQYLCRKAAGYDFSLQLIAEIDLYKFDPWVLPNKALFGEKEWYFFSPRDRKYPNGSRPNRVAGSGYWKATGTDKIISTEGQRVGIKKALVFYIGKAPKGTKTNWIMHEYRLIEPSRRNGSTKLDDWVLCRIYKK
# In short: as §1
# GST-ANAC055(1-171) = target: T3, GST-ANAC055(1-171) (Arabidopsis thaliana, UniProt Q9LDY8 1-171)
# T3 sequence: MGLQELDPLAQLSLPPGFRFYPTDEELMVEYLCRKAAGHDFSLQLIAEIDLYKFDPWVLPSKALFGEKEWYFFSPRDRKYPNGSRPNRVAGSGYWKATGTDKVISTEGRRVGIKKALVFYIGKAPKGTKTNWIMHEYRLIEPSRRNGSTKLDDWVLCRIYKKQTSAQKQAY
# In short: as §1
# GST-ATAF1 NAC domain = target: T4, GST-ATAF1 NAC domain (Arabidopsis thaliana, UniProt Q39013 7-158)
# T4 sequence: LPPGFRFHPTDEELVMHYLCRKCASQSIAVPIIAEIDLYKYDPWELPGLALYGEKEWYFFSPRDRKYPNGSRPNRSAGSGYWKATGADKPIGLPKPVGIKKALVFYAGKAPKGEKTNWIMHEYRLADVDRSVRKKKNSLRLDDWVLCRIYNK
# In short: as §1
# [1] = target: T5, GST-ANAC092(1-285) full length (Arabidopsis thaliana, UniProt Q9FKA0 1-285)
# T5 sequence: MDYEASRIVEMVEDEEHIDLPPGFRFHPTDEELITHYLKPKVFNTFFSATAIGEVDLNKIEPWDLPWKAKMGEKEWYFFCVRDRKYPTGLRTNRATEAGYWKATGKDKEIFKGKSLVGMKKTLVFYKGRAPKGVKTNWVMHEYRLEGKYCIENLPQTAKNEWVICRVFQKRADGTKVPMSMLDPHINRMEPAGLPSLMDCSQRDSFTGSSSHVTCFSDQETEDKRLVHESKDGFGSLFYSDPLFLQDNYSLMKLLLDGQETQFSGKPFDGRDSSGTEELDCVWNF
# In short: as §1
# GST-NAP(1-166) = target: T6, GST-NAP(1-166) (Arabidopsis thaliana, UniProt O49255 1-166)
# T6 sequence: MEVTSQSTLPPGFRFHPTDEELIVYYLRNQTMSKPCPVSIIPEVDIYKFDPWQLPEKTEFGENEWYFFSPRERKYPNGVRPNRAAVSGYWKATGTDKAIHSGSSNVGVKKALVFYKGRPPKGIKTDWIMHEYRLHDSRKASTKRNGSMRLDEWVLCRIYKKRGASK
# In short: as §1
# GST-NST2(1-184) = target: T7, GST-NST2(1-184) (Arabidopsis thaliana, UniProt Q9M274 1-184)
# T7 sequence: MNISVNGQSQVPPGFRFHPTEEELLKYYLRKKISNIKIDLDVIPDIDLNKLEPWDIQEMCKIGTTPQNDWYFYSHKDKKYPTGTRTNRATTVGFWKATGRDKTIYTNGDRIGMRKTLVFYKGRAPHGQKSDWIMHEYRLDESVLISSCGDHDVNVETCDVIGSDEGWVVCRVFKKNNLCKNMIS
# In short: as §1
# GST-NTL8 NAC domain = target: T8, GST-NTL8 NAC domain (Arabidopsis thaliana, UniProt Q9XIN7 14-156)
# T8 sequence: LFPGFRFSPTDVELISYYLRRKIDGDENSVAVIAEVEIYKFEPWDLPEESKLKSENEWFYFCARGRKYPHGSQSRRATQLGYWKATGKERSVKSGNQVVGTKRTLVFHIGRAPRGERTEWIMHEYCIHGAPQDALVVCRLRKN
# In short: as §1
# GST-SND1(1-203) = target: T9, GST-SND1(1-203) (Arabidopsis thaliana, UniProt Q9LPI7 1-203)
# T9 sequence: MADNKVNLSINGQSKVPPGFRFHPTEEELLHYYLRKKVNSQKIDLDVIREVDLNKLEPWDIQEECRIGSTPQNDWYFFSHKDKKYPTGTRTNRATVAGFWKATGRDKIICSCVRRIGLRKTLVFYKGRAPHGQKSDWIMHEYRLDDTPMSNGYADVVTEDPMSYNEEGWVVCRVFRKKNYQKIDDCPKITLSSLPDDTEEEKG
# In short: as §1
# GST-VND3 NAC domain = target: T10, GST-VND3 NAC domain (Arabidopsis thaliana, UniProt Q9FH59 12-162)
# T10 sequence: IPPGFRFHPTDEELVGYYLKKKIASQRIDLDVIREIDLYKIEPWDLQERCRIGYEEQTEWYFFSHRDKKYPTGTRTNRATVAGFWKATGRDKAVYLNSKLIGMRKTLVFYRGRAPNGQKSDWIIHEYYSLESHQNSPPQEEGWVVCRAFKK
# In short: as §1
# GST-VND7 NAC domain = target: T11, GST-VND7 NAC domain (Arabidopsis thaliana, UniProt Q9C8W9 9-158)
# T11 sequence: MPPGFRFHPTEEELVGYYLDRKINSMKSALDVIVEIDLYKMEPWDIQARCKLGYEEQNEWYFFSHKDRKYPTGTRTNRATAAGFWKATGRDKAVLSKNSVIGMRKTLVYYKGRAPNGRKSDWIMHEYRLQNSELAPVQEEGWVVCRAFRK
# In short: as §1
Sequence,binding signal (GST-ANAC092(1-176)) [E-score],binding signal (GST-NTL6(1-168)) [E-score],binding signal (GST-ANAC019 NAC domain) [E-score],binding signal (GST-ANAC055(1-171)) [E-score],binding signal (GST-ATAF1 NAC domain) [E-score],binding signal [1] [E-score],binding signal (GST-NAP(1-166)) [E-score],binding signal (GST-NST2(1-184)) [E-score],binding signal (GST-NTL8 NAC domain) [E-score],binding signal (GST-SND1(1-203)) [E-score],binding signal (GST-VND3 NAC domain) [E-score],binding signal (GST-VND7 NAC domain) [E-score]
GTACGCAA,0.482,0.121,0.445,0.411,0.407,0.487,0.456,0.394,0.0545,0.47,0.413,0.437
AACGTAAT,0.293,0.183,0.266,0.32,0.359,0.357,0.286,0.309,0.114,0.449,0.359,0.274
TTACGCAA,0.484,0.18,0.447,0.335,0.375,0.484,0.442,0.437,0.18,0.495,0.457,0.468
GCAAGGAA,0.345,0.418,0.185,0.211,0.18,0.371,0.133,0.175,0.431,0.276,0.187,0.229
GAAGGAAC,0.189,0.445,0.172,0.172,0.0557,0.204,0.148,0.249,0.45,0.337,0.114,0.181
GTAAGAAA,0.296,0.422,0.224,0.206,0.311,0.332,0.101,0.289,0.214,0.303,0.16,0.19
ACGTTTTC,0.382,0.196,0.248,0.304,0.336,0.401,0.29,0.32,0.225,0.322,0.303,0.327
AAACGTAA,0.261,0.216,0.268,0.325,0.296,0.378,0.294,0.302,0.154,0.435,0.344,0.294
GCGTATAA,0.375,0.0699,0.0915,0.23,0.229,0.409,0.181,0.285,0.11,0.399,0.213,0.161
ACGTAAGC,0.42,0.133,0.453,0.406,0.352,0.449,0.428,0.298,0.205,0.368,0.437,0.431
TAAGCAAA,0.201,0.431,0.113,0.208,0.202,0.308,0.103,0.291,0.241,0.409,0.248,0.252
AACGTAAG,0.32,0.196,0.132,0.213,0.255,0.366,0.204,0.262,0.124,0.436,0.289,0.226
GTGAAGAA,0.238,0.244,0.305,0.215,0.316,0.197,0.164,0.129,0.403,0.182,0.304,0.288
ACGTTTCC,0.411,0.141,0.312,0.343,0.327,0.432,0.354,0.255,0.439,0.381,0.347,0.359
AAGTAAAG,0.275,0.432,0.107,0.168,0.189,0.32,0.0549,0.265,0.27,0.328,0.175,0.181
ATTGAGTA,0.329,0.135,0.143,0.176,0.251,0.365,0.0897,0.312,0.129,0.404,0.282,0.258
GCACGAAA,0.401,0.0615,0.253,0.197,0.165,0.441,0.245,0.0864,0.0576,0.211,0.173,0.145
CAAGTAAC,0.352,0.316,0.134,0.203,0.0948,0.408,0.0502,0.298,0.185,0.301,0.209,0.0947
ACGCAACA,0.473,0.0917,0.408,0.35,0.292,0.484,0.399,0.4,0.0984,0.467,0.347,0.406
CACGGAAG,0.372,0.0727,0.471,0.435,0.343,0.403,0.367,0.12,0.129,0.164,0.435,0.428
CACGAAAC,0.425,0.112,0.358,0.343,0.261,0.452,0.208,0.224,0.137,0.177,0.326,0.246
AAGGGTAA,0.117,0.194,0.127,0.0999,0.0524,0.134,0.117,0.126,0.444,0.117,0.223,0.0677
TTACGAAA,0.396,0.121,0.248,0.221,0.278,0.409,0.087,0.227,0.067,0.434,0.26,0.233
ATACGCAA,0.485,0.0867,0.429,0.397,0.336,0.487,0.459,0.406,0.172,0.462,0.435,0.433
CAAGTTAC,0.371,0.256,0.163,0.178,0.134,0.411,0.144,0.238,0.167,0.323,0.254,0.184
GTACGCTA,0.428,0.0905,0.124,0.165,0.238,0.449,0.219,0.288,0.129,0.447,0.15,0.233
